Experimental data published in PubChem BioAssay (NCATS).
Inconclusive results are not listed. Activity calls are given as the source filed them. Unless noted, the call rests on the fitted dose curve; in most records, active means well fitted inhibition curve with a large enough effect; inconclusive means small, poorly fitted or top-dose-only effect; inactive means flat fitted curve, though single readings scatter. Non-standard residues stand in square brackets, D forms with d. Residues, ends and D or L forms follow the SMILES beside them. *: point of attachment. Sta = CC(C)C[C@H](N)[C@@H](O)CC(=O)O; Isovaleryl = CC(C)CC(=O)*

What was measured:
[1] = qHTS drug screen for cell cycle checkpoint inhibitors in PARPi-resistant BRCA-mutant ovarian cancer cell lines. (AID 1963452; calls by dose curve); details: PEO1/OlaR viability, CellTiter-Glo luminescence, 96 h; for Z-AUC: stronger effect = lower value
In short: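 PEO1, PEO4 and PEO1/OlaR ovarian cancer cells, 600 per well, exposed 96 h at 37C to a dilution series. Viability read by CellTiter-Glo luminescence, normalized to DMSO and empty wells; activity summarized as Z-AUC.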

[2] = qHTS for identification of novel therapeutic agents for treatment of microphthalmiaassociated transcription factor (MiT) renal cell carcinoma (RCC) (AID 1963991; calls by dose curve); details: CellTiter-Glo, 48 h; for z-score: stronger effect = lower value; for Potency: active = Z-AUC below -0.8 in all three lines
In short: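 Three TFE3-fusion RCC cell lines (UOK109, UOK124, UOK145), 500 cells/well, were exposed to the 1912-compound MIPE 4.0 library for 48 hours at 37 C. Viability was read by CellTiter-Glo luminescence, normalised to DMSO (100%) and empty wells (0%), with 11-concentration curve fits.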

[3] = qHTS profiling for inhibitors of Plasmodium falciparum proliferation (AID 504749); further: nearly all actives have a fitted effect of over 60% in size;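 on activity, negative = inhibition: 0% = DMSO vehicle and full inhibition = artemisinin control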; details: P. falciparum in erythrocytes, SYBR Green DNA, 72 h
In short: (§1)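 Readout was DNA-dye fluorescence from lysed cultures, ex 485/em 535 nm. Parasitized red cells had grown 72 h with compound; data scaled between 0.29 uM artemisinin and DMSO wells and corrected using vehicle-only plates.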

3D7 = experiment: as above; details: P. falciparum in erythrocytes, SYBR Green DNA, 72 h; series mostly up to 28.7 µM
In short: as §1

7G8 = experiment: as above; details: P. falciparum in erythrocytes, SYBR Green DNA, 72 h; series mostly up to 28.7 µM
In short: as §1

AA1029 = experiment: as above; details: P. falciparum in erythrocytes, SYBR Green DNA, 72 h; series mostly up to 28.7 µM
In short: as §1

AS120 = experiment: as above; details: P. falciparum in erythrocytes, SYBR Green DNA, 72 h; series mostly up to 28.7 µM
In short: as §1

[4] = measured here: PEO1 parental Z-AUC
[5] = TFE3-RCC UOK109 viability, measured here: UOK109 Z-AUC
[6] = TFE3-RCC viability, measured here: UOK124 Z-AUC
[7] = TFE3-RCC viability, measured here: UOK145 Z-AUC
[8] = at 28.7 µM (top of the series), parasite line A
[9] = at 28.7 µM (top of the series), parasite line B
[10] = at 12.8 µM (top of the series), parasite line A
[11] = at 12.8 µM (top of the series), parasite line B
Potency means the concentration at half of the fitted maximal effect.

SMILES | Z-AUC [1] | Z-AUC [1, 4] | Z-AUC ([1]; measured here: PEO4 Z-AUC) | z-score [2, 5] | z-score [2, 6] | z-score [2, 7] | activity, negative = inhibition [3, 8] | activity, negative = inhibition [3, 9] | Potency (3D7) | Potency (7G8) | Potency (AA1029) | Potency (AS120) | Potency ([3]; parasite line A) | Potency ([3]; parasite line B) | Potency [1] | Potency ([2]; TFE3-RCC UOK109 viability) | activity, negative = inhibition [3, 10] | activity, negative = inhibition [3, 11]
O=P(O)(O)C(O)(Cn1ccnc1)P(=O)(O)O | 1.02 (inactive) | 1.58 | 2.08 | 0.735 | 1.17 | 1.01 | 8.24% (inactive) | -1.43% (inactive) | inactive | inactive | inactive | inactive |  |  |  |  |  | 
COc1c2occc2cc2ccc(=O)oc12 | 0.446 (inactive) | 1.07 | 1.02 | -0.0945 | 0.483 | 0.177 |  |  |  |  |  |  |  |  |  |  |  | 
CCCCN(CCCC)CCC(O)c1cc2c(Cl)cc(Cl)cc2c2cc(C(F)(F)F)ccc12 (centres undefined) | -0.995 (inactive) | -1.16 | -0.882 | 0.318 | 0.539 | 0.552 |  |  | 3.2 nM (active) | 1.1 nM (active) | 6.3 nM (active) | 5.6 nM (active) | 7.9 nM (active) | 5.6 nM (active) |  |  |  | 
CCN(CC)CCOc1ccc(Nc2ncc3cc(-c4c(Cl)cccc4Cl)c(=O)n(C)c3n2)cc1 |  | -1.55 | -1.25 | -2.53 | -3.17 | -2.04 |  |  |  |  |  |  |  |  | 155 nM (active) | 11.8 nM (active) |  | 
Nc1ccn([C@@H]2O[C@H](CO)[C@@H](O)C2O)c(=O)n1 (some centres undefined) | -1.18 (inactive) | -1.27 | -0.431 | 0.798 | 0.809 | 0.948 | 12.2% (inactive) | 0.749% (inactive) | inactive | inactive | inactive | inactive |  |  |  |  |  | 
O=C(O)c1cc(=O)c2c(OCC(O)COc3cccc4oc(C(=O)O)cc(=O)c34)cccc2o1 | 1.18 (inactive) | 1.06 | 1 | 0.209 | 0.177 | -0.326 | 8.12% (inactive) | 15.8% (inactive) | inactive | inactive | inactive | inactive |  |  |  |  |  | 
c1cnc2cc3c(cc2n1)C1CNCC3C1 | -0.725 (inactive) | -0.804 | -0.403 | -0.0233 | 0.674 | 0.454 |  |  |  |  |  |  |  |  |  |  |  | 
CCOC(=O)C1=C[C@@H](OC(CC)CC)[C@H](NC(C)=O)[C@@H](N)C1 | 0.109 (inactive) | 0.666 | 0.833 | 0.372 | 0.178 | 0.414 |  |  |  |  |  |  |  |  |  |  |  | 
CCOC(=O)C1=C(O)C(=O)N(Cc2ccccc2)C1 | 1.25 (inactive) | 1.01 | 1.38 | 0.919 | 0.303 | 0.693 |  |  |  |  |  |  |  |  |  |  |  | 
CCCCCCCCCCCCCCCCCCCCCCO | 0.761 (inactive) | 0.472 | 0.414 | 0.385 | 0.0399 | 0.476 | -0.041% (inactive) | -11.9% (inactive) | inactive | inactive | inactive | inactive |  |  |  |  |  | 
C[C@@H](c1ncncc1F)[C@](O)(Cn1cncn1)c1ccc(F)cc1F | -0.415 (inactive) | 1.15 | 0.481 | 0.104 | 0.588 | 0.181 |  |  |  |  |  |  |  |  |  |  |  | 
CC(C)CC(=O)N[C@H](C(=O)N[C@H](C(=O)N[C@@H](CC(C)C)[C@@H](O)CC(=O)N[C@@H](C)C(=O)N[C@@H](CC(C)C)[C@@H](O)CC(=O)O)C(C)C)C(C)C (Isovaleryl-VV[Sta]A[Sta]-OH) | 0.839 (inactive) | 0.464 | 0.507 | 0.353 | 0.618 | 0.758 |  |  |  |  |  |  |  |  |  |  |  | 
COc1cc(OC)c(C(=O)CCCN2CCCC2)c(OC)c1 | 1.29 (inactive) | 0.91 | 0.794 | 1.14 | 0.362 | -0.41 |  |  | inactive | inactive | inactive | inactive |  |  |  |  | 17.5% (inactive) | 11% (inactive)
Nc1ccc(S(N)(=O)=O)cc1 | 0.067 (inactive) | 0.495 | 0.56 | 1.06 | 0.709 | 1.29 | 13.4% (inactive) | 14.6% (inactive) | inactive | inactive | inactive | inactive |  |  |  |  |  | 
Cc1ccc(C(=O)c2cc(O)c(O)c([N+](=O)[O-])c2)cc1 | -0.393 (inactive) | -0.655 | -0.817 | 0.222 | 0.88 | 0.533 |  |  |  |  |  |  |  |  |  |  |  | 
C[Se]CCC(N)C(=O)O (centres undefined) | 0.282 (inactive) | 1.03 | 1.31 | 1.47 | 0.35 | 0.0936 | 6.19% (inactive) | -13.4% (inactive) | inactive | inactive | inactive | inactive |  |  |  |  |  | 
Cc1nc(-c2ccc(OCC(C)C)c(C#N)c2)sc1C(=O)O | 0.79 (inactive) | 0.0163 | 0.327 | 1.16 | 0.952 | 0.581 |  |  |  |  |  |  |  |  |  |  |  | 
CCCCc1ccc2nc(NC(=O)OC)[nH]c2c1 |  | -1.68 | -1.66 | -1.8 | -3.11 | -1.73 |  |  | inactive | inactive | inactive | inactive |  |  | 38.9 nM (active) | 16.6 nM (active) | 2.35% (inactive) | 6.2% (inactive)
